# Assays:
# Test in all cases: PBM binding z-score (relative to random genomic background probes); higher = stronger binding; sequences stand for … in GC…GCGATTGACAGCGTAGAATGAAGG
# [1] = test system: RARb homodimer (NR concentration 270 nM)
# Method in brief: (§1)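 Scanned fluorescence from custom Agilent 4×180K protein-binding microarrays was regression-normalized. Binding z-scores use random background probes as reference. Ligand-free nuclear receptor dimers were incubated on the arrays for 1 h and detected with antibodies against each partner (one per run).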
# [2] = test system: RARg:RXRa (NR concentration 270 nM, RXRa partner concentration 90 nM)
# Method in brief: as §1
# [3] = test system: RARg homodimer (NR concentration 270 nM)
# Method in brief: as §1
# [4] = test system: RXRa DBDmut IVT, anti-RXR (DBD mutation: RXRa K156A/R161A, NR concentration 90 nM)
# Method in brief: as §1
# [5] = test system: RXRa homodimer (NR concentration 180 nM)
# Method in brief: as §1
# [6] = test system: THRa:RXRa (NR concentration 90 nM, RXRa partner concentration 90 nM)
# Method in brief: as §1
# [7] = test system: THRa homodimer (NR concentration 90 nM)
# Method in brief: as §1
# [8] = test system: VDR homodimer (NR concentration 270 nM)
# Method in brief: as §1
Sequence,PBM binding z-score [1],PBM binding z-score [2],PBM binding z-score [3],PBM binding z-score [4],PBM binding z-score [5],PBM binding z-score [6],PBM binding z-score [7],PBM binding z-score [8]
CATACAGGGTCAGCTAGGCCGGAGTAGGGACGGC,3,4.28,4.35,1.18,3.93,2.78,0.818,0.84
ATATGTAGGTTATCGAGTCATTCAGTTTGCGCAT,0.699,0.829,0.699,0.829,0.932,0.512,0.232,0.932
CCTTCCGGGTCAAGGTTATAGCACGGGTGGTACG,3.39,4.76,4.46,0.695,4.97,3.73,2.35,1.72
ACTATTAGTTGGGACGAGGGCAACCGATAGGTTG,1.37,0.644,0.82,0.0733,0.516,1.64,0.629,1.12
CGTCCAAGGTAAAAGGTCAGTGAAGAGATGACGG,4.88,4.86,5.11,0.584,5.53,3.28,0.539,0.435
GCTTACGGGTCAATGGTTATAGCATGAATAGAAT,2.28,4.02,3.9,1.65,4.17,1.87,-0.17,0.787
ATATGTTGGTTACATCCGGGTCATTCAGGCTATG,2.54,1.79,1.29,0.674,2.18,3.16,2.45,2.26
CCGACTGGGGCATAAGGTTACCAAAAGCCAGCCC,1.97,1.72,0.905,-0.369,1.3,2.24,1.14,0.0369
TCTGCTAGGGCAGTTGGTCAGCTAACGAGCTGCC,0.33,-0.0411,0.49,-0.0574,-0.74,-0.754,-0.968,-1.08
TCAAGTTGGTCAAAGGTCACACACTCGAAATGCG,5.19,7.2,6.47,2.15,8.37,4.16,1.86,2.4
AGAATGAGGTTACCAAAGATCAGGGTAACGCTTG,1.37,2.15,1.95,1.3,3.07,3.1,1.43,0.478
TGAATGAGGTTATAAGGTCAGGGAACGTTGCAAA,4,5.81,4.21,1.11,5.44,4.24,3.73,1.88
CCTCGCAGGCCAGGGTCACTCAAGCATTTCGCTT,2.71,2.93,2.2,0.363,3.06,2.84,1.2,1.43
ATCGAAAGGTCGTGAGGTGAATATACAGAAAGGC,3.06,4.98,3.95,1.72,5.61,3.72,1.77,1.24
CGTCCTAGGTCAGAGAGGTCAGTGAATGCCGAGT,4.71,5.31,5.94,1.92,4.49,3.77,1.92,3.9
GCTAGTTCGTCAGTAAAAGGTCACACACCGGTCG,5,5.12,4.64,2.51,5.36,3.72,1.98,2.88
ACTTACGGGTCAACGAGGTTATACCACGCGTATA,3.79,5.84,5.48,3.08,6.66,3.97,1.34,4.44
ACTTACGGGTCAACGATGTTATAGCACGCGTATA,3.01,5.25,5,2.19,5.56,2.76,0.387,1.21
ATCTCTAGGTAACAAGTTCCGTGAAAGAGAGGAC,0.549,0.357,0.586,-0.202,0.164,0.983,0.899,0.475
CGTAAAAGTTCAAGGTAACGTAACAGAAAGCAGC,3.55,4.73,5.27,4.27,3.81,2.92,1.17,2.67
ACTAGCGGGCCAAGTTTGGGTCACTCAAACAAAG,2.11,2.14,1.65,-0.0414,1.01,2.43,0.811,0.0653
TCATATAGGTAAATGCTAGGAGAAAGTCCGATCT,-0.501,0.278,0.46,1.67,0.597,-0.0458,-0.197,-0.0177
GCTAGTTGGTCAGTCAAAGGTCACACACCGGTCG,5.2,5.9,4.85,0.537,5.93,3.52,1.59,1.47
GCAGACAGGTGAAACGCAGGTAACTTAGGGTGGC,0.119,0.872,0.154,-0.334,0.754,1.55,-0.353,-0.61
GCTAGCAGGCCATTTGTGTCACTCAATGACGGGC,-0.0499,-0.217,0.011,0.131,-0.25,-0.583,-0.967,-0.895
GATACAGAGTCAAGGCCAGAGTACGCGTATTGAT,0.0594,0.0796,0.345,-0.102,0.116,0.0889,-0.438,-0.0653

Sequence,PBM binding z-score [1],PBM binding z-score [2],PBM binding z-score [3],PBM binding z-score [4],PBM binding z-score [5],PBM binding z-score [6],PBM binding z-score [7],PBM binding z-score [8]
ACTATTAGTTGAGACGAGGGCAATCGATAGGTTG,0.955,0.898,0.973,0.801,0.517,2.22,-0.15,1.06
ATGGAAAGGTCGAAGGTGAGTATACCCACCCGAA,2.68,4.21,3.87,0.318,4.97,2.3,0.00488,0.714
CCGACTGGGGCAGAAAGGTGACCATACCATCCGG,1.8,0.634,0.776,-0.975,0.533,0.282,-0.472,-0.595
CGTCCAAGGTCAGAAGGTCAGTGAAAGCGACGTG,5.32,7.13,6.77,2.87,5.71,4.12,1.8,2.18
ACTTACGAGTCAACGAGGTTATAGCACGCGTATA,0.874,1.07,0.785,0.637,1.59,2.04,0.474,0.877
CTACCAAGGTGAACAAGGTCGTTGCTTACTATTC,2.09,1.83,1.34,1.73,2.12,3.15,2.03,2.89
ATCTATAGGTAACAAGTTCAGTGAAAGAGAGGAC,2.01,1.61,1.59,1.56,1.19,1.33,0.91,2.47
ATCTTTAGGTAACCAAGTTCAGTGAATGCCGAAC,1.55,0.783,1.04,1.36,0.709,2.07,1.25,2.66
CAAATTAGGTCACAGAGGTCAAAGTCCGTGCGTA,5.59,7.24,7.81,3.72,7.43,4.73,3.68,6.37
GTACCAAGGAGAATAGGTCGTTGATGAGTAGGCG,0.0836,0.268,0.222,-0.343,0.654,-0.111,-0.986,-0.123
TAGCCTAGGGCAGATCGGGCCAGTATACGCTATA,-0.161,0.171,0.578,-1.17,-0.16,2.16,-1.07,-0.532
CATACAGGGTCAGCTAGGCCATAGTAGGGACGGC,3.28,4.35,4.7,1.7,4.53,3.22,0.737,1.1
CCTTACGGGGCACGAGGTTATAGCACGACGAGCG,1.27,2.07,1.74,-0.444,1.92,1.48,0.0456,0.346
CGCACTAGGTCAGAACAGGACAGTGAAGGATGAT,2.18,2.44,3.31,0.675,1.34,3.71,0.508,-0.275
TCATATCGGTAATACAGGTGAAAGTCGGCATCTA,0.531,0.354,0.441,1.09,0.783,0.59,0.42,0.435
GCTCGGAGGACAAGGTCAGCGCTTTGTCCGTAGA,3.72,3.85,4.29,0.531,3.07,3.23,1.82,0.607
TAACCTAGGTCATGGGCCAGTATACCACGCGAAC,3.63,5.07,5.12,1.07,4.02,3.3,1.87,1.35
CCGACTGGGGCAAAAGGTTACCATAAGCCAGCCC,3.28,3.72,2.32,0.0121,2.71,1.44,-0.187,-0.455
ATACCAAGGTGATCGTGAGGTCGATGATACTAAC,1.82,2.16,1.22,0.391,1.36,3.09,1.95,1.21
ATCTCTAGGTAAAGTTTAGTGAAAGATCGATAGA,0.401,0.251,0.558,0.303,0.0525,0.362,0.126,0.236
GCTTGTAGATGAAGGTTAAGAAAGACTAAGCTAA,0.181,0.18,0.177,-0.235,0.368,0.351,-0.694,-0.443
GCTTACGGGTCAAAGGATATAGCATGAATAGAAT,2.26,4.62,3.96,1.92,5.17,2.22,-0.222,0.703
TCATGTAGATCAATAGAGGTTAAGAAAGTGCGCT,1.44,0.871,0.576,1.27,1.28,2.31,-0.192,0.637
CGAACTAGGTCATTGACAGTACAGTGAATAGTAA,2.62,3.89,4.03,2.62,2.48,2.48,0.979,0.986
TCTATTAGCTGATTAGGGCAACCGAAACAGCGGA,-0.0375,0.212,0.313,0.509,0.233,0.211,-0.143,-0.58
ACTTACCGGTCAACGAGGTTATAGCACGCGTATA,2.92,3.45,3.85,1.25,2.27,2.69,1.21,2.26

# — the supplement of paper PMC6555819
